In PubChem BioAssay (EPA / NIEHS):
Results filed as inconclusive are left out. The source made the active and inactive calls. The calls were made as follows: active = hit-call score of the fitted dose curve at least 0.9, where 1 is the maximum; inconclusive = response in the unintended direction; inactive = score below 0.9.

Read-out: xenobiotic metabolism (CYP1A1), CYP1A1 (gene 1543)
Assay: CLD_CYP1A1_24hr: CellzDirect (CLD) Gene Expression Assay for xenobiotic metabolism (CYP1A1) at 24 hours (AID 2283673)
Method: CLD_24hr is a cell-based, multiplexed-readout assay that uses hepatocyte, a human liver primary cell, with measurements taken at 24 hours after chemical dosing in a 96-well plate.CLD_CYP1A1_24hr is one of 16 assay component(s) measured or calculated from the CLD_24hr assay. It is designed to make measurements of mRNA induction, a form of inducible reporter, as detected with chemiluminescence signals by Quantitative Nuclease Protection Assay (qNPA) technology.Data from the assay component CLD_CYP1A1_24hr was analyzed at the endpoint, CLD_CYP1A1_24hr, in the positive analysis fitting direction relative to DMSO as the negative control and baseline of activity. Using a type of inducible reporter, gain-of-signal activity can be used to understand changes in the reporter gene as they relate to the gene CYP1A1. Furthermore, this assay endpoint can be referred to as a primary readout. To generalize the intended target to other relatable targets, this assay endpoint is annotated to the cyp intended target family, where subfamily is xenobiotic metabolism.
Human hepatocyte cultures were treated daily for two consecutive days with fresh dosing solutions containing appropriate concentrations of the 320 ToxCast chemicals (chemical identities were blinded to CellzDirect and other ToxCast collaborators), vehicle control (0.2% DMSO), and positive control inducers as summarized in Table 1. Due to the large number of treatment groups and chemicals examined, the ToxCast chemicals were divided into two groups (spanning two independent cultures of hepatocytes from separate donor preparations (Hu778: ToxCast plates 1 and 2; Hu776: ToxCast plates 3 and 4). Each preparation of human hepatocyte cultures was treated with respective vehicle control, medium only control, set of six positive controls/reference chemicals for the five hepatic receptor pathways, and a subset of eight of the ToxCast chemicals (indoxacarb, pyrithiobac-sodium, norflurazon, cyhalofop-butyl, methomyl, thiram, acetochlor, and propiconazole). These replicate data, coupled with internal replicates designed within the blinded ToxCast chemical library, provided additional data to evaluate interindividual differences between hepatocyte preparations and their potential impact on chemical profiles.Cell morphology and integrity were evaluated using phase-contrast microscopy as an indicator of hepatocyte cell health (Tyson & Green, 1987). Cultures for each treatment group (i.e., media, vehicle [0.2% DMSO], positive control inducers [multiple concentrations], and the ToxCast chemicals [multiple concentrations]) were observed and cell morphology was assessed relative to vehicle control cultures at each harvest time point (0, 6, 24, or 48 h). […] Images were evaluated at the conclusion of the study to assess changes in cell integrity and account for the effects of chemical exposure on uncharacteristic changes in concentration-dependent gene expression profiles. The results from these determinations of apparent cytotoxicity were annotated (yes/no) alongside the corresponding qNPA data for reference.At the conclusion of each treatment period, hepatocyte cultures (96-well) were washed with 1 volume of HBSS, lysed by addition of 25 ul ArrayPlate lysis buffer (HTG, Tucson, AZ), and 70 ul/well of Denaturation Oil, denatured by incubation at 95C for 10 min, and frozen at approximately -70C until analysis by nuclease protection assay (qNPA) (Roberts et al., 2007). For qNPA analysis, cell lysates were thawed at 50C for approximately 30 min, qNPA probes were added, and samples were incubated at 95C for 10 min to begin the detection process by denaturing the target RNA, dissociating the duplexes and secondary structure hybridization. At the conclusion of the hybridization period, S1 nuclease reagent was added to each sample to digest all nonprotected nucleotides at 50C for 60-90 min. […]

Structure (SMILES)	outcome	AC50
Nc1nc(N)nc(NC2CC2)n1	inactive	
CCC(CC)Nc1c([N+](=O)[O-])cc(C)c(C)c1[N+](=O)[O-]		20 µM (active)
O=[N+]([O-])c1cc(C(F)(F)F)c(Cl)c([N+](=O)[O-])c1Nc1ncc(C(F)(F)F)cc1Cl		0.485 µM (active)
COc1ccc(C(=CC(=O)N2CCOCC2)c2ccc(Cl)cc2)cc1OC	inactive	
CC[C@H](C)[C@H]1O[C@]2(C=C[C@@H]1C)C[C@@H]1C[C@@H](C/C=C(\C)[C@@H](O[C@H]3C[C@H](OC)[C@@H](O[C@H]4C[C@H](OC)[C@@H](NC)[C@H](C)O4)[C@H](C)O3)[C@@H](C)/C=C/C=C3\CO[C@@H]4[C@H](O)C(C)=C[C@@H](C(=O)O1)[C@]34O)O2	inactive	
CNc1cnn(-c2cccc(C(F)(F)F)c2)c(=O)c1Cl		5.85 µM (active)
CCOP(=S)(OCC)Oc1ccc2c(C)c(Cl)c(=O)oc2c1		1.89 µM (active)
CCOC(=O)CC(SP(=O)(OC)OC)C(=O)OCC (stereo not given)		5.29 µM (active)
Cc1cc(C2CC2)nc(Nc2ccccc2)n1		29.9 µM (active)
CSc1nnc(C(C)(C)C)c(=O)n1N	inactive	
C#CC(C)(C)NC(=O)c1cc(Cl)cc(Cl)c1	inactive	
COP(=O)(OC)OC(Br)C(Cl)(Cl)Br (stereo not given)	inactive	
CCCCN(CC)c1c([N+](=O)[O-])cc(C(F)(F)F)cc1[N+](=O)[O-]		8.49 µM (active)
CC(C1CC1)C(O)(Cn1cncn1)c1ccc(Cl)cc1 (stereo not given)		11.9 µM (active)
CCCSP(=O)(OCC)SCCC		2.42 µM (active)
CCOP(=S)(OCC)Oc1cc(C)nc(C(C)C)n1		6.62 µM (active)
Cc1ccn2nc(S(=O)(=O)Nc3c(F)cccc3F)nc2n1	inactive	
CCCCOC(=O)[C@@H](C)Oc1ccc(Oc2ccc(C#N)cc2F)cc1	inactive	
CN1COCN(Cc2cnc(Cl)s2)C1=N[N+](=O)[O-]	inactive	
C=C(C)[C@H]1Cc2c(ccc3c2O[C@@H]2COc4cc(OC)c(OC)cc4[C@@H]2C3=O)O1		3.38 µM (active)

Structure (SMILES)	outcome	AC50
CCc1cccc(CC)c1N(COC)C(=O)CCl		3.06 µM (active)
CCNc1nc(Cl)nc(NC(C)(C)C#N)n1	inactive	
CCCSP(=O)(OCC)Oc1ccc(Br)cc1Cl (stereo not given)		20 µM (active)
CC(Oc1cccc(Cl)c1)C(=O)O (stereo not given)	inactive	
CCOC(=O)COc1cc(-c2nn(C)c(OC(F)F)c2Cl)c(F)cc1Cl	inactive	
CCOP(=S)(OCC)SCCSCC		2.7 µM (active)
CC1=NNC(=O)N(/N=C/c2cccnc2)C1		4.96 µM (active)
C[Si](Cn1cncn1)(c1ccc(F)cc1)c1ccc(F)cc1		2.21 µM (active)
Cc1nn(-c2cc(NS(C)(=O)=O)c(Cl)cc2Cl)c(=O)n1C(F)F	inactive	
CCOP(=O)(SC(C)CC)N1CCSC1=O (stereo not given)	inactive	
FC(F)C(F)(F)OCC(Cn1cncn1)c1ccc(Cl)cc1Cl (stereo not given)		5.2 µM (active)
CCC(=O)Nc1ccc(Cl)c(Cl)c1		5.72 µM (active)
COc1cccc(C(=O)NN(C(=O)c2cc(C)cc(C)c2)C(C)(C)C)c1C		36.4 µM (active)
CC(C)N(C(=O)SCC(Cl)=C(Cl)Cl)C(C)C	inactive	
CCCCSP(=O)(SCCCC)SCCCC		4.53 µM (active)
CSC1=N[C@@](C)(c2ccccc2)C(=O)N1Nc1ccccc1		3 µM (active)
CCc1cccc(C)c1N(C(=O)CCl)C(C)COC (stereo not given)		4.65 µM (active)
N#CSCSC#N	inactive	
CCOP(=S)(OCC)OC(Cl)C(Cl)(Cl)Cl (stereo not given)		4.46 µM (active)
COP(=O)(OC)SCn1c(=O)oc2cc(Cl)cnc21	inactive	
